Shown are actives, neighbours in structure and some others; about 11% of the full set was active somewhere.
Luciferase inh = blocks purified firefly luciferase enzyme activity; P08659; hit rate 2.5% among 76,000; purified P. pyralis luciferase, luminescence, biochemical; AID 1347043; Potency, µM (doses to about 115 µM), actives largely listed as inhibitors; also: nearly all actives have a fitted effect of over 65% in size
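FLuc 10nM, D-luciferin 10uM, ATP 10uM, Mg acetate 10mM, Tris acetate pH 7.5, Tween/BSA; cpd qHTS; enzyme added last; CCD luminescence.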
HEK293 tox = HEK 293 cell cytotoxicity | AID 1345083 | Potency, µM (doses to about 115 µM), for the others: at the top dose activity change, negative = cytotoxicity, actives largely listed as inhibitors | HEK 293 viability, ATP luminescence (CellTiter-Glo), 48-72 h | hit rate 6.6% among 94,000; also: nearly all actives have a fitted effect of over 60% in size
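HEK 293 cells seeded at 250 cells/well were exposed to compound for 48 or 72 hr at 37 degree Celsius. Viability taken as ATP content by CellTiter-Glo luminescence.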
NIH3T3 tox = NIH 3T3 cell cytotoxicity; Potency, µM (series often up to 96.7 µM), without a hit: top-dose activity change, negative = cytotoxicity, actives largely listed as inhibitors; hit rate 4.3% among 94,000; NIH 3T3 viability, CellTiter-Glo ATP luminescence, 48-72 h; also: nearly all actives have a fitted effect of over 55% in size
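Mouse fibroblast NIH 3T3 cells, 400 per well, received compound via pintool and were incubated for 48 or 72 hr prior to CellTiter-Glo ATP luminescence measurement.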
NPR1 antag = blocks ANP-stimulated signaling of human Npr1 receptor. P16066. HEK293 hNpr1 GloSensor cGMP, ANP-stimulated luminescence. Potency, µM (top dose mostly 46.3 µM), for inactives: at the top dose activity change, negative = inhibition, actives largely listed as inhibitors. hit rate 1.6% among 76,000. AID 1347048; calls by dose curve; also: nearly all actives have a fitted effect of over 60% in size
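HEK293 cells stably expressing human Npr1 and cGMP GloSensor pGS-40F, loaded 2 h with 2% GloSensor reagent, given compound 30 min at room temperature. Luminescence read before and 20 min after 0.1 nM hNppA.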
An asterisk follows results filed as active; i = inactive; ? = inconclusive; · = not tested or not shown; [ ] = dose if it differs, or a comment. Unless noted, calls follow the shape of the dose curve; as a rule, active = well fitted curve in the direction sought with a large enough effect; inconclusive = small, poorly fitted or top-dose-only effect, or another doubt; inactive = no such curve, though single readings can be large; an effect the other way counts as inactive or inconclusive. % is scaled to controls: 0 for no effect and ±100 for the full control effect; potency is read from the fitted curve at half-maximal effect.

SMILES	Luciferase inh	HEK293 tox	NIH3T3 tox	NPR1 antag
COc1cc(OC)cc(C(=O)N2CCC3(C2)NC(=O)N(Cc2ccc(Cl)cc2)C3=O)c1 (centres undefined)	i	?	?	5%
O=C(NCc1ccccn1)C1CCN(C(=O)c2ncn3c2COC(c2ccc(F)cc2)C3)CC1 (centres undefined)	35µM*	4%	-3%	-4%
CC(C)CC(=O)N1CCOCC12CCN(CCCc1ccccc1)CC2	i	?	?	0%[70.6 µM]
CN1C[C@H](O)C[C@H]1c1nc(-c2ccc3c(c2)OCO3)no1	28µM*	-25%[230 µM]	-21%[230 µM]	-14%[70.6 µM]
O=C(N[C@H]1[C@H]2CCO[C@H]2[C@@H]1N1CCCC1)c1ccc(-c2cccc(F)c2)cc1	i	-28%	?	-1%
COc1cccc(CNC(=O)CNC(=O)c2cccc(-c3ccc(SC)cc3)c2)c1	·	22µM*	-34%	·
CC(=O)N1CCCN(C(=O)C2CCN(c3nccc(Nc4ccc(C)cc4)n3)CC2)CC1	·	-27%	?	·
O=C(c1ccc(C(F)(F)F)cc1)N1CCC2(CC1)CC(c1cccc(C(F)(F)F)c1)=NO2	i	40µM*	?	-26%
COc1ccc(NC(=O)c2ccc3c(c2)C2(CCN(C)C2)CN3Cc2ccccc2)cc1 (centres undefined)	i	71µM*	50µM*	-4%[70.6 µM]
Cn1nc(C2CCN(C(=O)Nc3ccc(Cl)cc3)CC2)[nH]c1=O	i	2%[172 µM]	-8%[138 µM]	0%[70.6 µM]
Cc1nn2c(c1-c1ccccc1[S+](C)(=O)[O-])N(C(=O)Cc1ccccc1)CCC2	i	-13%[172 µM]	?	1%[70.6 µM]
Cc1ccc(-n2c(C3CCN(C(=O)c4ccc5cc[nH]c5c4)CC3)n[nH]c2=O)cc1	i	10%	32µM*	2%
COCCn1c(=O)c2c(n1Cc1ccccc1)CN(Cc1ccc3c(c1)CCO3)CC2	i	0%[172 µM]	?	1%[70.6 µM]
CC(C)NC(=O)N[C@H]1CCN2C(=O)c3cc(/C=C/c4ccccc4)ccc3NC(=O)[C@H]12	4µM*	2%[172 µM]	i	5%[70.6 µM]
O=C1NCN(Cc2ccc(Cl)cc2)C12CCN(Cc1ccc(F)cc1)CC2	i	28µM*	14µM*	-22%
C[S+](=O)([O-])c1cccc(NC(=O)c2nnn3c2CN(Cc2cccc(Cl)c2)C(=O)CC3)c1	i	?	?	3%
Oc1ccc(-c2cc3c(cn2)CN(Cc2ccccc2)CCN3)cc1F	25µM*	?	?	-2%[70.6 µM]
COc1cccc(CN2CCC3(CC2)C(OC)CN3c2cccc(F)c2)n1 (centres undefined)	i	?	?	-2%
COCCn1c(=O)c(C(=O)N2CCN(C(=O)c3ccc(Cl)nc3)CC2)nc2cccnc21	·	i	0%	·
COc1ccc(-c2cnc([C@@H]3COCCN3C3CCCCC3)[nH]2)cc1	i	32µM*	?	5%[70.6 µM]
OCC1CCN(c2ccc(-c3nc(CCCc4ccccc4)no3)cn2)CC1	?	?	?	13µM*
COc1ccc(C(=O)N2CCC(N3CC(OCC4CC4)C34CCOCC4)CC2)cc1F (centres undefined)	·	2%	-8%	·
O=C(CN1CCCCCC1)N1CC(Oc2ccc(-c3noc(-c4ccccc4)n3)cc2)C1	?	?	?	-12%
COc1ccc(NC(=O)C(C)(C)Oc2nn(CC3CC3)c3ccc(CN4CCCC4)cc23)cc1	i	?	?	-2%
FC(F)(F)c1cccc(C2=NOC3(CCCN(Cc4cccc5ccccc45)C3)C2)c1 (centres undefined)	i	?	?	8%
SMILES	Luciferase inh	HEK293 tox	NIH3T3 tox	NPR1 antag
OC1(CNCc2cc(C(F)(F)F)ccc2F)CNCCOC1 (centres undefined)	i	-2%	0%	-2%
COc1ccc(CC2CCOC3(CCN(C(=O)c4cc5ccccc5[nH]4)CC3)C2)cc1 (centres undefined)	i	32µM*	?	-13%
C[C@H]1[C@@H]2[C@H]3OC(=O)[C@H](C)C3CC[C@@]2(C)CC[C@@H]1NC(=O)c1ccncc1 (some centres undefined)	i	-29%[172 µM]	-28%[138 µM]	-4%[70.6 µM]
CCOC(=O)C1(Cc2ccccc2F)CCCN(C(=O)c2ccc3c(c2)OCCO3)C1 (centres undefined)	?	?	?	1%
O=C(NC1CCCC1)C1CCCCN1Cc1ccc(-c2cccs2)cc1 (centres undefined)	·	32µM*	40µM*	·
Cc1cc(-c2nc3ncccc3[nH]2)c(C)[nH]1	40µM*	?	?	-1%[70.6 µM]
Oc1ccc(CN2CC(CNc3ccccc3)C3(C2)CN(c2ccccc2)C3)cc1 (centres undefined)	i	40µM*	25µM*	-22%[70.6 µM]

Screens from PubChem BioAssay.
